Laboratory results published in PubChem BioAssay.

Legend:
[1] = system: Human papillomavirus type 1a protein E7 (residues 44-93); test: HPV1a E7 fragment binders on microarrays, primary screen, biochemical, small-molecule microarray, residues 44-93, 635 nm fluorescence (AID 1108); settings: small-molecule microarray binding, fluorescence 635 nm; higher = more signal;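 further: E7 fragment applied at 1 µg/mL in TBST for 1 h at 4 C; score combines spot fluorescence with its signal to noise ratio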
[2] = modulators of HCV replicon luciferase signal, primary screen, HCV replication inhibitor project, Huh7 cells, luciferase reporter (AID 1109); settings: 48 h, higher = more signal;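 further: huh7 hepatoma cells harbouring a luciferase neomycin HCV replicon reporter; luciferase luminescence as measure of HCV replicon replication; test concentration not given here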
[3] = molecular target: Left-right determination factor 2 (Homo sapiens) (UniProt O00292); test: LEFTY2 binders on small-molecule microarrays, primary screen, biochemical, small-molecule microarray, 635 nm fluorescence scan (AID 1110); settings: LEFTY2 binding, higher = more signal
Chain of Left-right determination factor 2 (Homo sapiens) (O00292 whole entry, looked up): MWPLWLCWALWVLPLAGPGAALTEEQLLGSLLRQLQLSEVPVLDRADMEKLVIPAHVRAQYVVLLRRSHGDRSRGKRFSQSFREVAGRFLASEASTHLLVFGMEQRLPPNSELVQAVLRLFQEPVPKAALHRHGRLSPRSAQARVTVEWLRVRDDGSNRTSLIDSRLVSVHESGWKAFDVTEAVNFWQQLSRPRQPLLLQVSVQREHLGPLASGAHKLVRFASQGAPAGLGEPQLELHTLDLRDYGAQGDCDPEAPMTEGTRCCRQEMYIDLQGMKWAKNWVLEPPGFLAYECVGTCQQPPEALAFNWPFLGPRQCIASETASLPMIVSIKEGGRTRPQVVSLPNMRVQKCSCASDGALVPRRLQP

[4] = molecular target: Calmodulin-1 (Homo sapiens) (UniProt P0DP23); test: CALM1 binders on microarrays, EGTA buffer, profiling panel, biochemical, small-molecule microarray, Cy5-labelled CALM1 (AID 1111); settings: Cy5-CALM1 binding fluorescence, higher = more signal;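 further: labelled calmodulin applied in Tris saline Tween buffer holding calcium plus EGTA and DTT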
[5] = molecular target: Calmodulin-1 (Homo sapiens) (UniProt P0DP23); test: calcium-bound CALM1 binders on microarrays, profiling panel, artefact control for SMM control-protein annotation, biochemical, small-molecule microarray, Cy5-labelled CALM1, plus calcium (AID 1112); settings: Cy5-CALM1 binding fluorescence, higher = more signal;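 further: score merges spot fluorescence with signal to noise from triplicate slides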
[6] = small-molecule microarray binders of probe aWnt5a, primary screen, biochemical, biotinylated probe, 635/667 nm fluorescence (AID 1113); settings: higher = more signal;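 further: score merges 667 nm fluorescence intensity with signal-to-noise per printed feature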
[7] = small-molecule microarray binders of probe aShh, primary screen, biochemical, biotinylated probe, 635/667 nm fluorescence (AID 1114); settings: higher = more signal;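 further: probe is biotin-labelled aShh protein from a stem cell growth factor screen; measures binding of labelled protein to compounds printed on the slide; score merges feature fluorescence at 667 nm with signal-to-noise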
[8] = small-molecule microarray binders of probe aNog, primary screen, biochemical, biotinylated probe, 635/667 nm fluorescence (AID 1115); settings: higher = more signal;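 further: probe is biotinylated aNog protein used at 0.15 µg/mL for 1 h at 4 C; z-score combines 667 nm fluorescence of each spot with its signal to noise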
[9] = molecular target: Torsin-1A-interacting protein 1 (Homo sapiens) (UniProt Q5JTV8); test: LAP1 binders from COS7 cell lysate, primary screen, small-molecule microarray, 635/667 nm fluorescence (AID 1116); settings: COS7-hLAP1 lysate binding, 635 nm fluorescence, higher = more signal
Chain of Torsin-1A-interacting protein 1 (Homo sapiens) (Q5JTV8 whole entry, looked up): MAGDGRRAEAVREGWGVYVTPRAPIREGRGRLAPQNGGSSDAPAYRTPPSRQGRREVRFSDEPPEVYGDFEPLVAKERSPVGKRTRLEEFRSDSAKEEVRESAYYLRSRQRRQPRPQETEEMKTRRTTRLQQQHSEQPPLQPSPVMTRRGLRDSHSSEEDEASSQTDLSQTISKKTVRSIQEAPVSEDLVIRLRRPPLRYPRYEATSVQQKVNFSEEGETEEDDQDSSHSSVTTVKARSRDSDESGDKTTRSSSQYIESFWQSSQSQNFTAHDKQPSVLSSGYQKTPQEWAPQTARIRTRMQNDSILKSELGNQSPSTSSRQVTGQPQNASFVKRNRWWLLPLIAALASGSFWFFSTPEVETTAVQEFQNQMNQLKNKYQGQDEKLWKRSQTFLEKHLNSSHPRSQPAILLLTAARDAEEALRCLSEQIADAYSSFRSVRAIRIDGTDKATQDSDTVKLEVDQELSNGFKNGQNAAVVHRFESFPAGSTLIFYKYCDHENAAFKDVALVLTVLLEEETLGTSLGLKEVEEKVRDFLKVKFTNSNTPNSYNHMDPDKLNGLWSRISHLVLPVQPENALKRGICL

[10] = molecular target: Alpha-bungarotoxin (Bungarus multicinctus) (UniProt P60615); test: alpha-bungarotoxin binders on microarray, profiling panel, artefact control for SMM control protein annotation, biochemical, small-molecule microarray, Alexa647 label, 635/667 nm fluorescence (AID 1117); settings: alpha-BTX-A647 binding fluorescence, higher = more signal
Chain of Alpha-bungarotoxin (Bungarus multicinctus) (P60615 whole entry, looked up): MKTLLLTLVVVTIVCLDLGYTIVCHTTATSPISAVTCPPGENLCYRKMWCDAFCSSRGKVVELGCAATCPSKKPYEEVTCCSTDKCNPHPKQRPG

O=C1O[C@H](c2ccccc2)[C@H](c2ccccc2)N2[C@H]1[C@@H](C(=O)O)[C@]1(C(=O)Nc3ccc(C#CC4=CCCCC4)cc31)[C@H]2c1ccccc1OCCO
composite z-score [1]: -0.65 | z-score [2]: -2.4 | composite z-score [3]: 0.663 | composite z-score [4]: 1.61 | composite z-score [5]: 0.179 | composite z-score [6]: 0.795 | composite z-score [7]: -0.602 | composite z-score [8]: 0.948 | composite z-score [9]: 0.926 | composite z-score [10]: 2.23

C=CCN1C(=O)[C@]2(O[C@H](CCO)[C@@H]([Si](C)(C)c3ccc(OC)cc3)[C@@H]2C)c2cc(N3CCCCC3=O)ccc21
composite z-score [1]: 1.44 | z-score [2]: -4.11 | composite z-score [3]: 0.0651 | composite z-score [4]: 0.856 | composite z-score [5]: 0.352 | composite z-score [6]: -0.0977 | composite z-score [7]: 0.147 | composite z-score [8]: 0.431 | composite z-score [9]: 0.957 | composite z-score [10]: 1.19

[N-]=[N+]=Nc1ccccc1[C@H]1OC(c2ccc(OCCCO)cc2)=N[C@@]1(Cc1ccccc1)C(=O)O
composite z-score [1]: 1.46 | z-score [2]: 1.09 | composite z-score [3]: -0.271 | composite z-score [4]: 0.577 | composite z-score [5]: -0.0461 | composite z-score [6]: 0.0375 | composite z-score [7]: 0.483 | composite z-score [8]: -0.0277 | composite z-score [9]: 0.826 | composite z-score [10]: 2.07

CN1C(=O)C2C=CC(C(O)C3=C[C@H]4C[C@@H](C3)C4(C)C)N(Nc3ccccc3)C2C1=O (stereo not given in full)
composite z-score [1]: 1.41 | z-score [2]: -0.181 | composite z-score [3]: 0.269 | composite z-score [4]: 0.18 | composite z-score [5]: -0.162 | composite z-score [6]: 0.14 | composite z-score [7]: 0.13 | composite z-score [8]: 0.612 | composite z-score [9]: 0.802 | composite z-score [10]: 0.647

Cc1ccc(S[C@]2(C(=O)NCC(F)(F)F)CC(=O)N(C(C)C)[C@@H]2c2ccc(CO)cc2I)cc1
composite z-score [1]: -0.554 | z-score [2]: -1.76 | composite z-score [3]: -0.754 | composite z-score [4]: -0.0874 | composite z-score [5]: 0.363 | composite z-score [6]: -0.101 | composite z-score [7]: -0.0192 | composite z-score [8]: 0.986 | composite z-score [9]: -0.261 | composite z-score [10]: -0.472

C=C(CCCC)C(=O)CC[C@H](OC(=O)c1cccnc1)c1ccccc1OCCO
composite z-score [1]: -0.935 | z-score [2]: -2.46 | composite z-score [3]: -0.154 | composite z-score [4]: -0.398 | composite z-score [5]: -0.95 | composite z-score [6]: -0.0758 | composite z-score [7]: -0.102 | composite z-score [8]: -0.136 | composite z-score [9]: -0.0529 | composite z-score [10]: -0.0583

COc1ccc(NN2C(C(O)c3ccc([N+](=O)[O-])cc3)C=CC3C(=O)N(C4CCCCC4)C(=O)C32)cc1 (stereo not given)
composite z-score [1]: 1.35 | z-score [2]: 0.376 | composite z-score [3]: -0.0693 | composite z-score [4]: 1.04 | composite z-score [5]: 0.212 | composite z-score [6]: -0.0758 | composite z-score [7]: 0.368 | composite z-score [8]: 0.797 | composite z-score [9]: 0.55 | composite z-score [10]: 0.799

O=C(c1ccccc1)N1Cc2ccccc2[C@@H]2OC(c3ccc(OCCCO)cc3)=N[C@]2(Cc2ccccc2)C1=O
composite z-score [1]: 1.29 | z-score [2]: -1.58 | composite z-score [3]: 0.243 | composite z-score [4]: 0.978 | composite z-score [5]: -0.0808 | composite z-score [6]: 0.0825 | composite z-score [7]: -0.305 | composite z-score [8]: -0.364 | composite z-score [9]: 0.215 | composite z-score [10]: 1.19

O=C1C2C=CC(C(O)C(c3ccccc3)c3ccccc3)N(n3cnnc3)C2C(=O)N1Cc1ccccc1 (stereo not given)
composite z-score [1]: 1.24 | z-score [2]: -0.832 | composite z-score [3]: -0.164 | composite z-score [4]: 0.836 | composite z-score [5]: -0.34 | composite z-score [6]: 0.07 | composite z-score [7]: 0.184 | composite z-score [8]: 0.976 | composite z-score [9]: 1.57 | composite z-score [10]: 0.652

COC(=O)c1c(CC[C@@H](CO)NC(=O)N2CCC[C@H]2Cn2cc(-c3ccccn3)nn2)oc(C(C)=O)c1C(=O)OC
composite z-score [1]: 0.0413 | z-score [2]: -1.03 | composite z-score [3]: -0.219 | composite z-score [4]: -0.209 | composite z-score [5]: -0.747 | composite z-score [6]: -0.152 | composite z-score [7]: -0.0474 | composite z-score [8]: -0.0418 | composite z-score [9]: -0.219 | composite z-score [10]: -0.0614

C[C@]1(C(=O)NC2CC2)c2ccccc2C(=O)N(Cc2cc(C(F)(F)F)cc(C(F)(F)F)c2)[C@H]1c1ccc(CO)cc1
composite z-score [1]: 1.29 | z-score [2]: -0.106 | composite z-score [3]: 0.122 | composite z-score [4]: 0.224 | composite z-score [5]: 0.114 | composite z-score [6]: -0.0478 | composite z-score [7]: -0.276 | composite z-score [8]: 0.467 | composite z-score [9]: 0.207 | composite z-score [10]: 1.48

C=CC[C@@]1(C(=O)N(C)C)N=C(c2ccc(OCCCO)cc2)O[C@@H]1c1ccccc1N=[N+]=[N-]
composite z-score [1]: 0.608 | z-score [2]: -1.08 | composite z-score [3]: 0.232 | composite z-score [4]: 2.66 | composite z-score [5]: 1.03 | composite z-score [6]: 0.0597 | composite z-score [7]: 0.613 | composite z-score [8]: 2.21 | composite z-score [9]: 2.7 | composite z-score [10]: 2.95

CC(C)(C)OC(=O)CC[C@@]1(C(N)=O)N=C(c2ccc(OCCCO)cc2)O[C@@H]1c1ccccc1
composite z-score [1]: 1.38 | z-score [2]: 0.14 | composite z-score [3]: -0.289 | composite z-score [4]: 0.31 | composite z-score [5]: -0.216 | composite z-score [6]: -0.0512 | composite z-score [7]: -0.419 | composite z-score [8]: -0.534 | composite z-score [9]: 1.2 | composite z-score [10]: 0.646
